# This is part of a sample that, as a whole, favours compounds with a hit. Of some 79,000 tested, about 15% had one in any assay. Unmarked numbers belong to inactive results. Active and inactive are the calls of the source. Cut-off read from the data, not from the text of the source: active = growth inhibition above about 70%; inactive = the rest.
# How the values were obtained:
# [1] = NCI Yeast Anticancer Drug Screen. Data for the rad52 strain (AID 147);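 note: 0% = growth of vehicle-treated control cultures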; conditions: S. cerevisiae rad52 mutant growth inhibition, active compounds read high
# In short: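 Compounds are applied to a genetically defined yeast strain lacking normal DNA damage repair, and inhibition of growth is expressed relative to cultures given vehicle only.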
# [2] = NCI Yeast Anticancer Drug Screen. Data for the wt1 strain (AID 149);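 note: 0% = growth of vehicle-treated wt1 cultures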; conditions: S. cerevisiae wt1 strain (SPY 50644) growth inhibition, active compounds read high
# In short: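 Using yeast strain wt1, compound-induced growth inhibition was determined against vehicle-treated cultures.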
# [3] = NCI Yeast Anticancer Drug Screen. Data for the rad50EPP+ strain (AID 151);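 note: 0% = growth of vehicle-treated control cultures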; conditions: S. cerevisiae rad50 mutant strain, active compounds read high
# In short: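 Compounds were applied to the rad50EPP+ yeast strain, which bears a defined DNA repair alteration, and growth inhibition was determined relative to vehicle-treated cultures.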
# [4] = NCI Yeast Anticancer Drug Screen. Data for the mgt1 strain (AID 153); conditions: S. cerevisiae mgt1 mutant growth inhibition, active compounds read high
# In short: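 Strain: mgt1 yeast, one of a set carrying defined DNA damage repair or cell cycle control alterations. Compound-treated growth compared with vehicle.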
# [5] = NCI Yeast Anticancer Drug Screen. Data for the rad50 strain (AID 155);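 note: 0% = growth of vehicle-only cultures of the same strain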; conditions: S. cerevisiae rad50 strain growth inhibition, active compounds read high
# In short: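 Relative growth inhibition (compound vs vehicle) was measured in yeast with a defined repair-gene alteration.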
# [6] = NCI Yeast Anticancer Drug Screen. Data for the mec2-1 strain (AID 157); conditions: S. cerevisiae mec2-1 strain, active compounds read high
# In short: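 Strain: mec2-1 (DNA repair/cell cycle alteration). Compound exposure, then growth measured; inhibition expressed relative to vehicle.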
# [7] = NCI Yeast Anticancer Drug Screen. Data for the rad14 strain (AID 159);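 note: 0% = growth of vehicle-treated control cultures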; conditions: S. cerevisiae rad14 strain growth inhibition, active compounds read high
# In short: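 Screen for anticancer potential: a yeast strain altered in DNA damage repair is grown with compound, and reduced growth is quantified against vehicle controls.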
# [8] = NCI Yeast Anticancer Drug Screen. Data for the sgs1 mgt1 strain (AID 161);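 note: 0% = growth of cultures given vehicle only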; conditions: S. cerevisiae sgs1 mgt1 strain, active compounds read high
# In short: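 Read-out: growth inhibition vs vehicle controls. Cells: mutant yeast strain deficient in DNA damage repair.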
# [9] = NCI Yeast Anticancer Drug Screen. Data for the cln2 rad14 strain (AID 165);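 note: 0% = growth equal to vehicle treated cultures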; conditions: S. cerevisiae cln2 rad14 strain, active compounds read high
# In short: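 Compounds are applied to the cln2 rad14 yeast strain, and growth is then compared with that of vehicle-treated cultures to give inhibition.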
# [10] = NCI Yeast Anticancer Drug Screen. Data for the bub3 strain (AID 167); conditions: S. cerevisiae bub3 mutant strain, active compounds read high
# In short: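 Screening used yeast with an engineered genetic alteration affecting cell cycle control. Compound-exposed cultures were compared with vehicle cultures, and reduced growth was taken as inhibition.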
# [11] = NCI Yeast Anticancer Drug Screen. Data for the wt2 strain (AID 169);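 note: 0% = growth of vehicle-treated yeast cultures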; conditions: S. cerevisiae wt2 strain growth inhibition, active compounds read high
# In short: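 This strain belongs to a panel of yeast strains with defined genetic alterations in DNA damage repair or cell cycle control. Compounds are applied, and growth inhibition is measured against vehicle-treated cultures.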
# [12] = NCI Yeast Anticancer Drug Screen. Data for the mlh1 strain (AID 171);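 note: 0% = growth of vehicle-treated control cultures of the same strain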; conditions: S. cerevisiae mlh1 strain growth inhibition, active compounds read high
# In short: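 Growth of the mutant yeast strain after compound exposure, expressed as inhibition relative to vehicle-only controls.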
# [13] = NCI Yeast Anticancer Drug Screen. Data for the sgs1 strain (AID 173);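 note: 0% = growth of vehicle-only control cultures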; conditions: S. cerevisiae sgs1 mutant, active compounds read high
# In short: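 Growth of a yeast strain bearing a defined genetic alteration is measured after compound treatment. Inhibition is expressed relative to vehicle-only controls.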
# [14] = NCI Yeast Anticancer Drug Screen. Data for the mlh1 rad18 strain (AID 175); conditions: S. cerevisiae mlh1 rad18 strain growth inhibition, active compounds read high
# In short: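 Read-out is yeast growth inhibition, calculated against vehicle-only controls. The compound was applied to a strain engineered with DNA damage repair alterations.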
# [15] = NCI Yeast Anticancer Drug Screen. Data for the rad18 strain (AID 177); conditions: S. cerevisiae rad18 mutant growth inhibition, active compounds read high
# In short: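 Growth of the mutant yeast strain after compound exposure, normalised to vehicle-only cultures.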
# [16] = NCI Yeast Anticancer Drug Screen. Data for the CLN2oe strain (AID 163);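 note: 0% = growth of vehicle-only control cultures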; conditions: S. cerevisiae CLN2oe strain, active compounds read high
# In short: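 Growth of a genetically modified yeast strain is measured after compound exposure and compared with cultures given vehicle alone.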
# [17] = at 5.0 µM (retest, dose inferred, filed as 0.5)
# [18] = at 50.0 µM (retest, dose inferred, filed as 5.0)
compound,measurement,setting,value
COc1cc(NCCCCNCC(C)(C)C)c2ncccc2c1,growth inhibition,[1]; at 1.2 µM,-3%
same,growth inhibition,[1]; at 3.7 µM,1%
same,growth inhibition,[1]; at 11.0 µM,8%
same,growth inhibition,[1]; at 33.0 µM,14%
same,growth inhibition,[1]; at 100.0 µM,26%
same,growth inhibition,[2]; at 1.2 µM,-2%
same,growth inhibition,[2]; at 3.7 µM,1%
same,growth inhibition,[2]; at 11.0 µM,4%
same,growth inhibition,[2]; at 33.0 µM,0%
same,growth inhibition,[2]; at 100.0 µM,1%
same,growth inhibition,[3]; at 1.2 µM,-8%
same,growth inhibition,[3]; at 3.7 µM,-12%
same,growth inhibition,[3]; at 11.0 µM,-16%
same,growth inhibition,[3]; at 33.0 µM,-19%
same,growth inhibition,[3]; at 100.0 µM,-17%
same,growth inhibition,[4]; at 1.2 µM,0%
same,growth inhibition,[4]; at 3.7 µM,3%
same,growth inhibition,[4]; at 11.0 µM,6%
same,growth inhibition,[4]; at 33.0 µM,14%
same,growth inhibition,[4]; at 100.0 µM,2%
same,growth inhibition,[5]; at 1.2 µM,-5%
same,growth inhibition,[5]; at 3.7 µM,1%
same,growth inhibition,[5]; [17],11%
same,growth inhibition,[5]; at 11.0 µM,6%
same,growth inhibition,[5]; at 33.0 µM,10%
same,growth inhibition,[5]; [18],25%
same,growth inhibition,[5]; at 50.0 µM,59.9%
same,growth inhibition,[5]; at 100.0 µM,35%
same,growth inhibition,[6]; at 1.2 µM,-3%
same,growth inhibition,[6]; at 3.7 µM,-4%
same,growth inhibition,[6]; [17],-3%
same,growth inhibition,[6]; at 11.0 µM,0%
same,growth inhibition,[6]; at 33.0 µM,2%
same,growth inhibition,[6]; [18],16%
same,growth inhibition,[6]; at 50.0 µM,18%
same,growth inhibition,[6]; at 100.0 µM,13%
same,growth inhibition,[7]; at 1.2 µM,-1%
same,growth inhibition,[7]; at 3.7 µM,8%
same,growth inhibition,[7]; at 11.0 µM,29%
same,growth inhibition,[7]; at 33.0 µM,32%
same,growth inhibition,[7]; at 100.0 µM,28%
same,growth inhibition,[8]; [17],1%
same,growth inhibition,[8]; [18],28%
same,growth inhibition,[8]; at 50.0 µM,51.8%
same,growth inhibition,[9]; [17],5%
same,growth inhibition,[9]; [18],33%
same,growth inhibition,[9]; at 50.0 µM,51.6%
same,growth inhibition,[10]; at 1.2 µM,-2%
same,growth inhibition,[10]; at 3.7 µM,-2%
same,growth inhibition,[10]; [17],3%
same,growth inhibition,[10]; at 11.0 µM,0%
same,growth inhibition,[10]; at 33.0 µM,19%
same,growth inhibition,[10]; [18],20%
same,growth inhibition,[10]; at 50.0 µM,70.9% (active)
same,growth inhibition,[10]; at 100.0 µM,37%
same,growth inhibition,[11]; at 1.2 µM,-1%
same,growth inhibition,[11]; at 3.7 µM,-1%
same,growth inhibition,[11]; at 11.0 µM,3%
same,growth inhibition,[11]; at 33.0 µM,5%
same,growth inhibition,[11]; at 100.0 µM,5%
same,growth inhibition,[12]; at 1.2 µM,-3%
same,growth inhibition,[12]; at 3.7 µM,-1%
same,growth inhibition,[12]; at 11.0 µM,5%
same,growth inhibition,[12]; at 33.0 µM,12%
same,growth inhibition,[12]; at 100.0 µM,16%
same,growth inhibition,[13]; at 1.2 µM,-3%
same,growth inhibition,[13]; at 3.7 µM,-2%
same,growth inhibition,[13]; at 11.0 µM,6%
same,growth inhibition,[13]; at 33.0 µM,15%
same,growth inhibition,[13]; at 100.0 µM,20%
same,growth inhibition,[14]; [17],-1%
same,growth inhibition,[14]; [18],31%
same,growth inhibition,[14]; at 50.0 µM,37.1%
same,growth inhibition,[15]; at 1.2 µM,-5%
same,growth inhibition,[15]; at 3.7 µM,0%
same,growth inhibition,[15]; at 11.0 µM,7%
same,growth inhibition,[15]; at 33.0 µM,8%
same,growth inhibition,[15]; at 100.0 µM,16%
N#CCC(=O)N/N=C(\c1ccccc1)C(c1ccccc1)C1(O)C(=O)Nc2c(Cl)ccc(Cl)c21 (stereo unspecified),growth inhibition,[1]; at 1.2 µM,0%
same,growth inhibition,[1]; at 3.7 µM,0%
same,growth inhibition,[1]; at 11.0 µM,3%
same,growth inhibition,[1]; at 33.0 µM,9%
same,growth inhibition,[1]; at 100.0 µM,11%
same,growth inhibition,[2]; at 1.2 µM,0%
same,growth inhibition,[2]; at 3.7 µM,0%
same,growth inhibition,[2]; at 11.0 µM,0%
same,growth inhibition,[2]; at 33.0 µM,-1%
same,growth inhibition,[2]; at 100.0 µM,-3%
same,growth inhibition,[3]; at 1.2 µM,2%
same,growth inhibition,[3]; at 3.7 µM,10%
same,growth inhibition,[3]; at 11.0 µM,15%
same,growth inhibition,[3]; at 33.0 µM,24%
same,growth inhibition,[3]; at 100.0 µM,32%
same,growth inhibition,[4]; at 1.2 µM,1%
same,growth inhibition,[4]; at 3.7 µM,-1%
same,growth inhibition,[4]; at 11.0 µM,-3%
same,growth inhibition,[4]; at 33.0 µM,-2%
same,growth inhibition,[4]; at 100.0 µM,19%
same,growth inhibition,[5]; at 1.2 µM,5%
same,growth inhibition,[5]; at 3.7 µM,0%
same,growth inhibition,[5]; [17],7%
same,growth inhibition,[5]; at 11.0 µM,8%
same,growth inhibition,[5]; at 33.0 µM,15%
same,growth inhibition,[5]; [18],51%
same,growth inhibition,[5]; at 50.0 µM,43.8%
same,growth inhibition,[5]; at 100.0 µM,25%
same,growth inhibition,[6]; at 1.2 µM,3%
same,growth inhibition,[6]; at 3.7 µM,4%
same,growth inhibition,[6]; [17],-11%
same,growth inhibition,[6]; at 11.0 µM,4%
same,growth inhibition,[6]; at 33.0 µM,6%
same,growth inhibition,[6]; [18],36%
same,growth inhibition,[6]; at 50.0 µM,41%
same,growth inhibition,[6]; at 100.0 µM,11%
same,growth inhibition,[7]; at 1.2 µM,3%
same,growth inhibition,[7]; at 3.7 µM,7%
same,growth inhibition,[7]; at 11.0 µM,10%
same,growth inhibition,[7]; at 33.0 µM,27%
same,growth inhibition,[7]; at 100.0 µM,39%
same,growth inhibition,[8]; [17],4%
same,growth inhibition,[8]; [18],39%
same,growth inhibition,[8]; at 50.0 µM,51.8%
same,growth inhibition,[16]; at 1.2 µM,-1%
same,growth inhibition,[16]; at 3.7 µM,-2%
same,growth inhibition,[16]; at 11.0 µM,-2%
same,growth inhibition,[16]; at 33.0 µM,-8%
same,growth inhibition,[16]; at 100.0 µM,-11%
same,growth inhibition,[9]; [17],9%
same,growth inhibition,[9]; [18],10%
same,growth inhibition,[9]; at 50.0 µM,6.8%
same,growth inhibition,[10]; at 1.2 µM,2%
same,growth inhibition,[10]; at 3.7 µM,5%
same,growth inhibition,[10]; [17],8%
same,growth inhibition,[10]; at 11.0 µM,11%
same,growth inhibition,[10]; at 33.0 µM,15%
same,growth inhibition,[10]; [18],30%
same,growth inhibition,[10]; at 50.0 µM,30.3%
same,growth inhibition,[10]; at 100.0 µM,24%
same,growth inhibition,[12]; at 1.2 µM,0%
same,growth inhibition,[12]; at 3.7 µM,-1%
same,growth inhibition,[12]; at 11.0 µM,-1%
same,growth inhibition,[12]; at 33.0 µM,0%
same,growth inhibition,[12]; at 100.0 µM,18%
same,growth inhibition,[13]; at 1.2 µM,-1%
same,growth inhibition,[13]; at 3.7 µM,0%
same,growth inhibition,[13]; at 11.0 µM,1%
same,growth inhibition,[13]; at 33.0 µM,11%
same,growth inhibition,[13]; at 100.0 µM,37%
same,growth inhibition,[14]; [17],6%
same,growth inhibition,[14]; [18],-6%
same,growth inhibition,[14]; at 50.0 µM,69.2%
